The results in this text go back to PubChem BioAssay (Tox21).

Records with an inconclusive call do not appear. A number with no mark means an inactive call. The call rests on the fitted dose curve; in most records, active means well fitted cell-killing curve with a large enough effect in the repeat runs; inconclusive means weak or mixed curves, or effect the other way; inactive means flat fitted curve, though single readings scatter.
On the % scale 0 is the no-effect control and ±100 the full control effect.

A short description of this assay: qHTS assay to identify small molecule agonists of the sonic hedgehog signaling (Shh) pathway - cell viability counter screen (AID 1259366). Further: nearly all actives have a fitted effect of over 50% in size. The settings on record: NIH/3T3 Gli1-Luc viability, CellTiter-Fluor, 24 h; series mostly up to 92.4 µM; viability change, negative = cytotoxic: at the top concentration. From the text: National Center for Advancing Translational Sciences [NCATS]
NIH Chemical Genomics Center [NCGC]
U.S. Environmental Protection Agency [EPA]
National Institutes of Environmental Health Sciences [NIEHS]
National Toxicology Program [NTP]
U.S. Food and Drug Administration [FDA]
The sonic hedgehog (Shh) pathway is essential for normal embryonic development. Dysregulation of the Shh pathway can cause severe developmental defects in organs. Therefore chemicals that interfere with the pathway are potential developmental toxicants. A cell line designated 3T3Gli1-Luc (DMB/OARSA/CFSAN/FDA, Laurel, MD), a NIH/3T3 derived clone containing stably integrated Gli1-Luc reporter is used to detect chemical interference of the Shh pathway, by changes in the expression of the firefly Luc gene under the control of the Gli1 transcriptional response element. This cell line was used to screen Tox21 libraries for identifying and prioritizing the potential developmental toxicants that interfere Shh pathway. The cytotoxicity of the compounds was tested in parallel by measuring the cell viability using CellTiter-Fluor assay system (Promega, Madison, WI) in the same wells.
Tox21 Assay Protocol Summary:
3T3 Gli1-Luc cells were dispensed at 2,000 per well in 5uL of culture medium into white solid bottom 1536-well plates (Greiner Bio-One, Monroe, NC) using a Multidrop Combi (Thermo Scientific, Waltham, MA) dispenser. The assay plates were incubated at 37 C and 5% CO2 for 4hr, and then 23nL of compounds dissolved in DMSO and positive control were transferred using a Pintool station (Wako, San Diego, CA). The assay plates were incubated at 37C and 5% CO2 for 24hr. For viability read, after 23hr of compound treatment, 1uL of CellTiter-Fluor reagent (Promega Corporation, Madison, WI) was added to each well of the assay plates using Flying Reagent Dispenser (FRD, Aurora Discovery, San Diego, CA) and incubated the assay plates at 37C for 1hr. The fluorescence signal was quantified using a ViewLux plate reader (Perkin Elmer, Shelton, CT).
With `O=C(O)c1ccc(OCCN2CCCCC2)cc1`, the “viability change, negative = cytotoxic” value is 12.4% [at 42.5 µM].
For `CC(C)SCc1ccco1` the value was 2.72% [at 42.5 µM]; for `CC(C)CCCC(C)CC=O` (stereo not given), 1.08%; for `CCN(CC)C(=O)C1CN2CCc3cc(OC)c(OC)cc3C2CC1OC(C)=O` (stereo not given), -0.608% [at 42.5 µM].
For `Cc1ccc(C(=O)C(=O)O)cc1C` the value was 0.431% [at 42.5 µM]; for `O=C(O)c1ccccc1C(=O)OCc1ccccc1`, 6.35%; for `Cc1nc2ccccc2c(=O)o1`, 2.51%.
Turning to `O=C(O)c1ccccc1C(=O)Nc1ccc(S(=O)(=O)Nc2nccs2)cc1`, the “viability change, negative = cytotoxic” value was -6.15% [at 42.5 µM].
For `CC(=O)/C=C/c1ccco1` the value was -0.314%; for `C=C(C)C(=O)OC1CC(C)CC(C)(C)C1` (stereo not given), 7.15%; for `Cc1ccccc1C(=O)N1CC/C(=N\OS(=O)(=O)O)c2ccc(Cl)cc21`, -0.693% [at 42.5 µM].
For `Cc1ncc([N+](=O)[O-])n1CC(O)CCl` (stereo not given) the value was 1.62% [at 42.5 µM]; for `Nc1ccc(/C=C/c2ccc(N)cc2S(=O)(=O)O)c(S(=O)(=O)O)c1`, 0.832% [at 0.349 µM].
Then `OC[C@@H](O)[C@H](O)[C@@H](O)[C@@H](O)CO`, with 2.88%; and `C/C=C(\C)C(=O)OCC/C=C\CC`, with -1.3%.
For `C=CCOC(=O)c1ccc(C(=O)OCC=C)c(C(=O)OCC=C)c1`, the “viability change, negative = cytotoxic” value is 0.368%.
Then `O=C(/C=C/c1ccccc1)NCCO`, with 9.9% [at 42.5 µM]; and `O=C(O)/C=C/c1ccccc1`, with 5.11%.
Take `CCCCCN(CCCOC)C(=O)C(CCC(=O)O)NC(=O)c1ccc(Cl)c(Cl)c1` (stereo not given): the “viability change, negative = cytotoxic” value was -1.04% [at 42.5 µM].
With `C1=C\CC/C=C\CC/1`, the “viability change, negative = cytotoxic” value was 1.2%.
Then `C=CCOc1c(Br)cc(Br)cc1Br`, with -0.426%.
Then `CCOC(=O)C(C)(C)C`, with 2.2%; and `C=CCCCCCCCCCCC`, with 3.1% [at 8.39 µM]; and `C1=CCC(c2ccccc2)CC1` (stereo not given), with 4.29%.
For `C=C(C)[C@@H]1CC[C@@H](C)C[C@@H]1O` the value was 1.18%; for `O=C(c1ccc2c(c1)C(=O)OC2=O)c1ccc2c(c1)C(=O)OC2=O`, 6.92%; for `Cc1ccc(S(=O)(=O)NC(=O)NC2CCCCCCC2)cc1`, 3.61% [at 42.5 µM].
With `CCOc1ccc(NC(=O)OC(C)C)cc1OCC`, the “viability change, negative = cytotoxic” value is 3.71%.
For `COc1ccc(/C=N/NC(=O)c2ccncc2)cc1OC` the value was 0.205% [at 42.5 µM].
On to `CCCO`, for which the “viability change, negative = cytotoxic” value was -0.477%.
Then `CCC(C)(C)C1CCC(=O)CC1`, with 3.17%; and `CC(Cl)COP(=O)(OCC(C)Cl)OCC(C)Cl` (stereo not given), with 3.13%.
Then `CN(C)CCCNCCC#N`, with 4.33%; and `CCCOC(=O)CCCCC(=O)OCCC`, with 0.746%; and `C=CCOCC(O)CCl` (stereo not given), with 1.72%.
With `C=CCOCC(CO)(COCC=C)COCC=C`, the “viability change, negative = cytotoxic” value is -1.31% [at 42.5 µM].
For `CNC(=O)NC` the value was -11.1%; for `Cc1nc([N+](=O)[O-])cn1-c1ccc([N+](=O)[O-])cc1`, -1.17% [at 42.5 µM]; for `CCCCCCCCCCCCC`, 1.94%.
For `CCCCOC(=O)C(C)OC(=O)CCC` (stereo not given) the value was 6.4%.
